Assay results from PubChem BioAssay (NCI).
This is part of a sample that, as a whole, favours compounds with a hit. Of some 83,000 tested, about 20% had one in any assay.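 Single-concentration screen, 48 h exposure, 96-well plates. Endpoint: percent growth. Below 10 = active.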 A number with no mark means an inactive call. Calls of active or inactive are those of the source.

Key:
Experiment in all cases: NCI-60 one-dose screen, 48 h (100 = growth as untreated, 0 = no growth, -100 = all killed)
[1] = system: RPMI-8226 leukemia; conditions: 10 µM unless noted
[2] = system: OVCAR-8 ovarian; conditions: 10 µM unless noted
[3] = system: OVCAR-5 ovarian; conditions: 10 µM unless noted
[4] = system: OVCAR-4 ovarian; conditions: 10 µM unless noted
[5] = system: SK-OV-3 ovarian; conditions: 10 µM unless noted
[6] = system: IGROV1 ovarian; conditions: 10 µM unless noted
[7] = system: OVCAR-3 ovarian; conditions: 10 µM unless noted
[8] = system: HS 578T breast; conditions: 10 µM unless noted
[9] = system: NCI/ADR-RES ovarian; conditions: 10 µM unless noted
[10] = system: T-47D breast; conditions: 10 µM unless noted
[11] = system: BT-549 breast; conditions: 10 µM unless noted
[12] = system: MDA-MB-435 melanoma; conditions: 10 µM unless noted
[13] = system: SW-620 colon; conditions: 10 µM unless noted
[14] = system: MCF7 breast; conditions: 10 µM
[15] = system: HCT-116 colon; conditions: 10 µM unless noted
[16] = system: HCC-2998 colon; conditions: 10 µM unless noted
[17] = system: KM12 colon; conditions: 10 µM unless noted

Row | SMILES | growth [1] | growth [2] | growth [3] | growth [4] | growth [5] | growth [6] | growth [7] | growth [8] | growth [9] | growth [10] | growth [11] | growth [12] | growth [13] | growth [14] | growth [15] | growth [16] | growth [17]
1 | O=S1(=O)CCN(Cc2ccccc2)CC1 | 102% | 111% | 96.2% | 107% | 101% | 119% | 105% | 109% | 106% | 93.3% | 95.7% | 97.6% | 103% | 104% | 88.4% | 101% | 93.9%
2 | CN1CCN(Cc2ccc(C(=O)Nc3cncc(C#Cc4cnc(N)c5ccccc45)c3)cc2C(F)(F)F)CC1 | -41.4% (active) | -17.8% (active) | -44% (active) | -44.5% (active) | 35.2% | -47.4% (active) | -74.1% (active) | -35.4% (active) | -25.4% (active) | -10.5% (active) | 72% | -89.2% (active) | -66.3% (active) | -68.3% (active) | -84.5% (active) | -52.6% (active) | -70.4% (active)
3 | COc1ccc(Br)c(/C=C2\SC(=Nc3ccc(O)cc3)NC2=O)c1 | 51.7% | 98% | 104% | 83% | 89.9% | 94.3% | 102% | 86.5% | 106% | 68.5% | 83.5% | 87.2% | 104% | 70.4% | 98.7% | 109% | 84.2%
4 | CC(=O)c1ccc(Cc2ccc(C(C)=O)s2)s1 | 95.2% | 107% | 100% | 96.5% | 109% | 96.1% | 100% | 109% | 106% | 96.7% | 110% | 107% | 103% | 85.1% | 103% | 104% | 95.2%
5 | CCOC(=O)c1cc2c(n1Cc1cccc(OC)c1)-c1oncc1CCC2 | 19.1% | 33.4% | 72.8% | 54.3% | 20.7% | 7.29% (active) | -8.41% (active) | 6.59% (active) | 12.2% | 33.1% | 42.4% | -13.4% (active) | 23.6% | 14.1% | 25.2% | 51.6% | 27.1%
6 | COc1ccc(CCN2C(=O)/C(=C/c3ccc(C4Oc5ccccc5C5CC(c6cccc(OC)c6)=NN54)cc3)SC2=S)cc1 (stereo not given) | 103% | 102% | 99.9% | 98.9% | 97.7% | 104% | 102% | 101% | 104% | 100% | 108% | 104% | 98.4% | 93% | 102% | 98.6% | 105%
7 | CCOC(=O)c1cnc2c(C)cccc2c1Nc1ccc(C(C)=O)cc1 | -34.2% (active) | 35% | 45% | 16.2% | 68.2% | 2.45% (active) | -8.93% (active) | 25.6% | 25.1% | -18.4% (active) | 61.5% | -63.8% (active) | -62.2% (active) | -39.7% (active) | 1.75% (active) | -91% (active) | -34.7% (active)
8 | Nc1ccn(C2O[C@H](CO)[C@@H](O)[C@H]2O)c(=O)n1 (stereo not given in full) | 49.8% | 58.5% | 104% | 72.3% | 90.2% | 82.9% | 88.7% | 106% | 70.1% | 99.2% | 111% | 88.8% | 72.7% | 63.1% | 64.4% | 99% | 72.1%
9 | COc1cc(C(C)n2cc(-c3ccccc3)nn2)ccc1OC1CCCC1 (stereo not given) | 36.1% | 65.6% | 93.1% | 54.9% | 75.8% | 70.9% | 61.5% | 94% | 45% | 51.5% | 69.1% | 65.4% | 74.7% | 48.1% | 52.3% | 70.4% | 71.8%
10 | CN1C(=O)N(C)C2(c3ccccc3)OC(=S)NC12c1ccccc1 (stereo not given) | 109% | 100% | 99.6% | 96.1% | 92% | 103% | 97.4% | 108% | 108% | 95.4% | 94.1% | 103% | 111% | 91.8% | 94.8% | 106% | 91.9%
11 | O=C1OC(c2ccccc2)(c2ccccc2)c2ccsc21 | 89.1% | 101% | 95.7% | 107% | 102% | 107% | 100% | 103% | 115% | 104% | 104% | 108% | 97.4% | 104% | 103% | 127% | 99.1%
12 | COc1ccc(CCN2C(=O)CCSC2=S)cc1OC | 37.4% | 97.2% | 96.8% | 90.5% | 105% | 107% | 105% | 93.7% | 103% | 43.4% | 114% | 96.2% | 87.6% | 28% | 103% | 102% | 5.07% (active)
13 | Nc1ccc(-c2ccc(-c3ccccc3N)c3[nH]c4ccccc4c23)cc1 | 6.61% (active) | 33.1% | 56.7% | 67.7% | 28.7% | 53.7% | 19.4% | 40.7% | -6.69% (active) | 15.2% | 53.2% | -58.9% (active) | 29.5% | 19.6% | 22.6% | 42.1% | 23.6%
14 | CCN1CCN(C(=S)SCC(=O)Nc2nc3ccc(C)cc3s2)CC1 | 94.7% | 91.9% | 95.3% | 86.2% | 102% | 72% | 106% | 112% | 103% | 87.8% | 108% | 116% | 109% | 105% | 94.7% | – | 108%
15 | O=C(CN1C(=O)/C(=C\c2ccc(Cl)cc2)SC1=S)Nc1ncc(Cc2ccc(Cl)cc2)s1 | 102% | 101% | 104% | 105% | 104% | 103% | 108% | 98.9% | 104% | 105% | 113% | 110% | 105% | 94.8% | 107% | 106% | 101%
16 | CC1=CCC(OC(=O)C(C)(C)CCC(O)(C(=O)OC2(C(C)C)CCC3(C)OC3C2)C(C)C)(C(C)C)CC1 (stereo not given) | -37.8% (active) | -41.7% (active) | -77.9% (active) | -84.1% (active) | -92.2% (active) | -60.5% (active) | -97% (active) | -7.09% (active) | -9.23% (active) | -55.2% (active) | -88.6% (active) | -98% (active) | -62.1% (active) | -61.1% (active) | -41.2% (active) | -72.8% (active) | -79% (active)
17 | COc1ccc(Cn2c(Br)c3c(c2Br)-c2nc(N)sc2CC3)cc1 | 27.3% | 41% | 91.4% | 47.8% | 24% | 34.7% | 7.35% (active) | 34.1% | 18.5% | 50.4% | 51.4% | -40.6% (active) | 16% | 17.7% | 17.8% | 66.9% | 29.6%
18 | Cc1ccc(F)cc1NC(=O)c1cc(Cl)ccc1Nc1ccccc1 | 32.2% | 27.3% | 70.2% | 51.6% | 82.8% | 71% | 53.4% | 90.4% | 40.1% | 37.1% | 86.2% | 59.5% | 57.5% | 29.7% | 30.9% | 28.2% | 37.1%
